Test results published in PubChem BioAssay AID1048 (The Scripps Research Institute Molecular Screening Center, 2008).
The whole screen tested about 99,000 compounds, of which about 390 (0.39%) were called active. What follows is part of a selection rich in actives, with near analogues and random picks from the rest. Unmarked numbers belong to inactive results. Rule as the data show it: active = TR-FRET ratio above about 2000; inactive = the rest.

Assay: signal artefacts in PPARgamma/SRC-3 readout – biochemical, TR-FRET ratio, artefact control for PPARgamma SRC-3 recruitment agonists (AID 1048)
Details: TR-FRET artefact counter-screen, PPARgamma/SRC-3 format; at 8 µM; active compounds read high

SMILES | TR-FRET ratio
CN1CCN(S(=O)(=O)c2cccc(C(=O)O)c2)CC1 | 1540
CCc1cccc(CC)c1NC(=O)COc1ccccc1C(=O)c1cc(C#N)c(=O)n(C2CCCCC2)c1 | 1810
C=CCn1c(CNC(=O)c2ccco2)nnc1SCC(=O)c1ccc(OC)cc1 | 1770
CC1Cc2ccccc2N1C(=O)CSc1nnc(C2CC2)n1C (configuration not stated) | 1630
NC(=O)C[C@@H]1NC(=O)CNC(=O)c2cc([N+](=O)[O-])cc(I)c2NCCC(C(N)=O)NC1=O (some centres not stated) | 1320
O=C(Nc1ccncc1)c1cc(-c2ccccn2)nc2ccc(Br)cc12 | 1720
CCn1c(=O)cc(SCC(=O)NCCC2=CCCCC2)c2ccccc21 | 1710
O=S1(=O)CC/C(=N\Nc2ccc(F)cc2)c2ccsc21 | 1680
CC(C)NC(=O)c1ccc(Cl)cc1Cl | 1730
CCCCN(C(=O)c1ccc(OC(F)(F)F)cc1)c1c(N)n(CCC)c(=O)[nH]c1=O | 1550
COC(=O)c1ccc(/C=N/OCC(=O)Nc2cc(F)ccc2F)cc1 | 1390
CCOC(=O)c1c(NC(=O)CNC2CCCc3ccccc32)sc(C(N)=O)c1C (configuration not stated) | 2120 (active)
CC(C)N(C(=O)Cn1cc(SCC(=O)N2CCCC2)c2ccccc21)C(C)C | 1440
CCN(CC)c1ccc(C(=O)N/N=C/c2ccc(N3CCOCC3)cc2)cc1 | 1580
CC(C)(C)NC(=O)c1ccc(Cn2cc(C(F)(F)F)ccc2=O)cc1 | 1730
COc1cc(CN(C)Cc2nc3cc(C(F)(F)F)ccc3c(=O)[nH]2)ccc1OC(F)F | 1340
O=C(CCc1ccccc1)Nc1ccc(NC(=O)C2CCCCC2)nc1 | 1430
Cc1ccc(C(=O)OC(C)CN2CCOCC2)cc1 (configuration not stated) | 1500
CN1CCC(=NNC(=O)CN(c2cccc(Cl)c2)S(C)(=O)=O)CC1 | 1650
Cc1ccc2nc(-c3cccc(Br)c3)cc(C(=O)Nn3cnnc3)c2c1 | 1410
COc1ccc(-n2c(=S)[nH]c3sc4c(c3c2=O)CCc2ccccc2-4)cc1 | 1560

SMILES | TR-FRET ratio
CN(C)c1nc(-c2cccnc2)nc(-c2ccc(Cl)cc2)c1C#N | 1720
CC(NC(=O)COC(=O)c1ccc(Cl)cc1O)c1ccc(F)cc1 (configuration not stated) | 1480
O=C(Nc1ccccc1C(=O)N1CCOCC1)c1ccc(Cl)cc1 | 1680
CC(=O)Nc1ccc(Nc2nc3c(S(=O)(=O)c4ccc(C)c(C)c4)nnn3c3ccccc23)cc1 | 1560
CCOc1ccc(NC(=O)c2cc(C)nc3ccccc23)cc1 | 1470
NC1=NC2(CCCCC2)N(c2ccc(F)cc2F)C(N)=N1 | 1410
CCc1nnc(NC(=O)CSc2nnnn2-c2cccc(C(C)=O)c2)s1 | 1550
S=c1[nH]nc(-c2ccccc2)n1/N=C/c1c[nH]c2ccccc12 | 1470
O=C(Nc1ccc(NC(=O)c2ccco2)c(Cl)c1)c1cccc([N+](=O)[O-])c1 | 1700
CCOC(=O)c1c(NC(=O)CSc2cn(CC)c3ccccc23)sc2c1CCC2 | 1590
Cc1ccc2c(c1)C1CN(C)CCC1N2C(=S)Nc1ccc(Cl)cc1Cl (configuration not stated) | 1610
Cc1csc(CN(C)C(=O)CC2C(=O)NCCN2CC(C)(C)C)n1 (configuration not stated) | 1590
O=C(Nc1ccc([N+](=O)[O-])cc1)C1CC12CCC2 (configuration not stated) | 1620
CCOc1ccc(N2C(=O)CN(c3cccc4ccccc34)C2=S)cc1 | 1810
O=c1c2sccc2nc(SCc2cc(=O)n3ccccc3n2)n1-c1ccc(Br)cc1 | 1730
CCC(=O)Nc1cc(C(F)(F)F)ccc1N1CCCC1 | 1710
O=C(Nc1cccc(Cl)c1)c1cc([N+](=O)[O-])ccc1N1CCN(CCO)CC1 | 1540
O=C(NCc1ccccn1)c1cc(Br)ccc1Cl | 1620
COc1ccccc1NC(=O)COC(=O)Cc1ccc(S(=O)(=O)N2CCCCC2)s1 | 1680
COc1cc(CNc2ncn[nH]2)ccc1OCc1ccccc1C | 1650
CCOC(=O)N1CCN(C(=O)Cn2cnc3ccccc3c2=O)CC1 | 1650

SMILES | TR-FRET ratio
Cc1ccc(C(=O)NC(=S)NCCN2CCOCC2)cc1 | 1640
Cc1ccc2[nH]c(C)c(CCNC(=O)NC3CCCCC3)c2c1 | 1590
COc1cccc(CC2(CO)CCCN(Cc3nc(-c4cccs4)oc3C)C2)c1 (configuration not stated) | 1600
CC(=O)c1ccc(NC(=S)N(Cc2ccccc2)C(C)C2CC2)cc1 (configuration not stated) | 1760
C(=N/Nc1cc(N2CCOCC2)nc(N2CCOCC2)n1)/c1ccccc1 | 1290
C/C(CC(=O)N1CCN(C=O)CC1)=N\NC(=O)c1ccc(Br)cc1 | 1640
Cc1cc(C(=O)CC#N)c(C)n1-c1c(C)n(C)n(-c2ccccc2)c1=O | 1450
Cc1ccccc1-c1n[nH]c(=S)n1C | 1470
O=C(NCc1ccncc1)NC12CC3CC(CC(C3)C1)C2 | 1490
Cc1c(C(=O)Nc2ccccc2)sc2nc3n(c(=O)c12)CCCCC3 | 1500
OCCC1CN(Cc2cnc(-c3ccccc3)s2)CCN1CCc1ccccc1 (configuration not stated) | 1800
CC(C)N1CCC(NC(=O)Nc2ccccc2)CC1 | 1620
Cc1ccnc(NC(=O)CCC(=O)N(CC(=O)NCCc2ccccc2)Cc2cccs2)c1 | 1720
Cc1[nH]nc(SCC(=O)NCC(C)C)c1[N+](=O)[O-] | 1720
COCCn1c(=O)[nH]c(=O)c2cc(C(=O)c3cc(OC)ccc3O)cnc21 | 1460
CC1=CC=CN2C1=NC(=O)CC2(C)C(=O)N(CC(=O)NC1CCCC1)c1ccccc1C (configuration not stated) | 1450
CCc1ccc(OCC(=O)OCC(=O)c2c(N)n(C)c(=O)n(C)c2=O)cc1 | 1320
O=C(O)CCN(Cc1ccccc1)S(=O)(=O)c1c(Cl)cccc1Cl | 1570
COCCCNc1nc2c(-c3cccc(C(F)(F)F)c3)nnn2c2ccccc12 | 2690 (active)
O=C(CCCn1c(=O)c2sccc2n(CC(=O)NCC2CCCO2)c1=O)NCc1ccco1 (configuration not stated) | 1480
